From PubChem BioAssay (NCI) come the findings set out here.

About 83,000 compounds went through this panel and 20% of them were active in at least one assay; those are over-represented in the sample as a whole.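 Treatment: one concentration, 48 hours, 96-well format. Scoring: percent growth, with anything below 10 considered active.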 Values without a mark were called inactive. Active and inactive are the calls of the source.

Common to all, as to assay: NCI-60 one-dose screen, 48 h (100 = growth as untreated, 0 = no growth, -100 = all killed)
What all share (settings): 10 µM unless noted

In assay [1] the test system is SK-MEL-2 melanoma.
Assay [2] deals with EKVX NSCLC.
Assay [3] concerns SN12C renal.
Assay [4] has as its system UO-31 renal.
The subject of assay [5] is TK-10 renal.
Assay [6] relates to ACHN renal.
Assay [7] deals with CAKI-1 renal.
The subject of assay [8] is A498 renal.
In assay [9] the test system is CCRF-CEM leukemia.
The test system of assay [10] is MOLT-4 leukemia.

For the molecule `O=C(c1cccc(N2CCOCC2)n1)c1c[nH]c2ccccc12`, the growth in assay [1] is 103%; in assay [2], 76.3%; in [3] it was 89.9%; in assay [4], 66.9%; in [5], 120%; in assay [6], 86.5%. Besides, the growth in assay [7] was 76%; in assay [8], 85.2%; in assay [9], 97.2%; in assay [10] it was 100%.
`Cc1ccc(NC(=O)c2cc3ccccc3cc2O)c(C)c1`: the growth in assay [1] is 91.8%; in assay [2], 79.6%; in assay [3] it was 89.7%; in assay [4], 69.2%; in assay [5] it was 93.8%; in assay [6], 91.7%. For the same molecule, the growth was 66.5% in [7], 68.4% in assay [8], 67.8% in [9] and 104% in assay [10].
Regarding `O=C(O)CCCCCCCCCCN1C(=O)/C(=C2/C(=O)N(CC(=O)O)c3ccc(Br)cc32)SC1=S`, the growth was 100% in [1]; 97.2% in [2]; 86.3% in assay [3]; 72.8% in assay [4]; 128% in [5]; 84.2% in assay [6]. Besides, the growth is 83.8% in assay [7], 95.2% in assay [8], 71.4% in assay [9] and 34.2% in [10].
Consider `N#C/C(=C\c1ccc(-c2cccc(Cl)c2)o1)C(=O)Nc1ncc(Cc2ccc(Cl)cc2)s1`, for which the growth is 97.2% in assay [1]; 69.4% in [2]; 35.9% in assay [3]; 23.7% in [4]; 69.9% in [5]; 31.4% in assay [6]. Further, the growth in [7] is 51.6%; in assay [8], 74.1%; in assay [9], 43.6%; in [10], 87.1%.
Regarding `CCOC(=O)C/C(=N\Nc1cc(=O)[nH]c2ccc(C)cc12)C(=O)OCC`, the growth in [1] was 108%; in assay [2], 109%; in assay [3] it was 101%; in [4], 86.7%; in assay [5], 101%; in assay [6] it was 99%. Further, the growth is 94.6% in [7], 112% in [8], -57.2% (active) in [9] and 18.3% in [10].
As to `C=C1CC[C@@H]2C(C)(C)[C@H](O)CC[C@@]2(C)[C@@H]1COc1ccc2ccc(=O)oc2c1`, the growth was 63.8% in assay [1]; 57.8% in [2]; 67.3% in assay [3]; -3.4% (active) in assay [4]; 96.3% in assay [5]; 49% in assay [6]. The growth in assay [7] was 39.6%; in assay [8], 64.5%; in assay [9], 26.2%; in assay [10] it was 31.6%.
Turning to `C=C1C(=O)O[C@@H]2C3C(=C(C)CC[C@@H]12)CC1O[C@]13C` (stereo not given in full), the growth in [1] is 90.4% [6.75 µM]; in assay [2], 91.5% [6.75 µM]; in [3], 86.6% [6.75 µM]; in [4] it was 54.5% [6.75 µM]; in assay [5], 40.5% [6.75 µM]; in assay [6], 73.2% [6.75 µM]. In addition, the growth in assay [7] is 90.1% [6.75 µM]; in assay [8] it was 103% [6.75 µM]; in assay [9], 23.2% [6.75 µM]; in [10] it was 84% [6.75 µM].
As for `O=c1oc2c(cc1-c1ccccc1)c(=O)[nH]c1ccccc12`, the growth in assay [1] was 107%; in assay [2], 91.4%; in assay [3], 96.6%; in [4] it was 96.6%; in [5], 99.4%; in [6] it was 102%. Further, the growth in assay [7] is 97.5%; in assay [8], 96.9%; in [9], 101%; in assay [10], 99.7%.
Take `COC(=O)c1nc(-c2ccccc2)oc1S(=O)(=O)N1CCCC(C)C1` (stereo not given): the growth is 96.7% in [1]; 100% in assay [2]; 84.4% in [3]; 65.7% in [4]; 50.6% in assay [5]; 66.7% in [6]. Further, the growth in assay [7] is 92.6%; in assay [8], 92.9%; in [9] it was 1.21% (active); in assay [10], 6.09% (active).
`Clc1cccc(C2Cc3cnccc3-c3[nH]c4ccncc4c32)c1` (stereo not given): the growth in [1] is 61%; in [2] it was 42.9%; in [3], 56.4%; in [4], 39.1%; in [5], 53.3%; in [6] it was 42.1%. Moreover, the growth is 50.8% in assay [7], 39% in assay [8], 49.7% in assay [9] and 9.28% (active) in assay [10].
In the case of `COC(=O)c1ccc2c(c1)c1c(C)c3cnccc3c(C)c1n2C`, the growth in assay [1] was -56.2% (active); in assay [2], -7.49% (active); in [3], -3.93% (active); in [4], -45.7% (active); in [5], -15.5% (active); in [6], -27.7% (active). Moreover, the growth is -10.2% (active) in [7], -84.3% (active) in [8], 6.83% (active) in assay [9] and 2.75% (active) in assay [10].
Turning to `O=C1Nc2ccccc2/C1=N/N1C(=O)CN(CCCl)C1=O`, the growth was 103% in assay [1]; 102% in assay [2]; 94.2% in assay [3]; 86% in [4]; 102% in assay [5]; 107% in assay [6]. Further, the growth in [7] was 89.1%; in assay [8], 95.6%; in assay [9], 99.3%; in [10], 99.9%.
For the molecule `Cc1nc(N/N=C/c2cn(-c3ccccc3)nc2-c2cc3ccccc3oc2=O)sc1N=Nc1ccccc1`, the growth in [1] was 93.7%; in [2] it was 102%; in assay [3], 97.6%; in assay [4], 70.7%; in assay [5], 106%; in assay [6] it was 98%. In addition, the growth in [7] is 69.7%; in assay [8] it was 77%; in assay [9], 94.3%; in assay [10] it was 85.1%.
